An excerpt weighted towards active compounds, which were near 7.2% of everything screened.
VLA-4 inh – inhibition in human VLA-4 binding assay, primary screen, VLA-4 allosteric modulator project, MLPCN library, flow cytometry, VLA-4 expressing cells | Integrin alpha-4 (Homo sapiens), P13612 | inhibition, % (about 7 µM as worked out from the volumes in the protocol) | ligand binding flow cytometry | 330,000 tested, 0.2% active; in the data active means inhibition above about 50%
A1 inh – caspase 3/7 activation in MEF A1-2A-BIM cells, primary screen, A1 inhibitor project, cell-based, luminescence, HTS; 330,000 tested, 0.066% active; AID 2462, 2010; Caspase-Glo 3/7 luminescence, 3 h; percent of clofoctol response, vehicle zero; caspase activation, % (test concentration not listed);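 active means over half of replicate activation scores above 10%, or exactly half above 10 with the replicate mean above 10; inconclusive means replicate mean below 10 yet half the replicates above 10; inactive means over half of replicates below 10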
ALR inh – inhibitors of human ALR sulfhydryl oxidase, primary screen, biochemical, H2O2 detection, HRP-luminol luminescence, single point. FAD-linked sulfhydryl oxidase ALR (Homo sapiens), P55789. purified ALR, DTT oxidation. 290,000 tested, 3.8% active. inhibition, % (no concentration beside the values). AID 485317, 2010;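 active means mean replicate inhibition above about 79%, with every replicate also reaching it, limit read from the data; inconclusive means only one of the two criteria met; inactive means mean below limit and not every replicate reaching it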
Target sequence (P55789 whole entry, looked up): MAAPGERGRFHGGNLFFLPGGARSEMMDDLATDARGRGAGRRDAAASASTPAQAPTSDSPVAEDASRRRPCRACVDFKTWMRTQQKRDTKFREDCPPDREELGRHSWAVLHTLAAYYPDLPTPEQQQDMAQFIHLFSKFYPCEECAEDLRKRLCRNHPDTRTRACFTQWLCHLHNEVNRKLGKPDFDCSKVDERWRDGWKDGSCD
AHR act – AHR activators, primary screen, cell-based, luminescence, luciferase reporter, human | AHR-responsive luciferase reporter cells | activation, % at 5 µM | 320,000 tested, 2.5% active | AID 2796, 2010; in the data active means activation above about 47%;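 further: 0% = vehicle wells and 100% = reference agonist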
SUMO Mot1 rescue – yeast Mot1-301 growth rescue at high temperature, primary screen, SUMOylation pathway inhibitor project, S. cerevisiae, ATP luminescence, 38.5C | growth rescue, % at 18.8 µM | S. cerevisiae Mot1-301 growth rescue; percent above DMSO median, 100 means doubled | 320,000 tested, 1% active;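 active means every valid replicate shows activation above 250% relative to neutral control wells; inactive means the rest, any valid replicate at or below 250%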;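 further: OY570 slx delta 5 strain wells were the positive control but not used for scaling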
Efflux pump mplx – inhibitors of Candida efflux pumps in yeast, primary screen, S. cerevisiae, Nile Red, multiplex; 330,000 tested, 0.44% active; inhibition, % at 10 µM; S. cerevisiae Candida pump triplex;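 active means plate passing quality check with inhibition over a set limit, or well fluorescence over plate mean plus 4 SD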;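 further: Nile Red retained in pooled yeast measured as flow cytometry median fluorescence; 0% = buffer negative control and 100% = Enniatin B positive control; higher means more Nile Red kept so more efflux inhibition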
* marks the source's active call; other numbers are inactive results; ? = inconclusive; · = no result shown.

SMILES	VLA-4 inh	A1 inh	ALR inh	AHR act	SUMO Mot1 rescue	Efflux pump mplx
O=C(N/N=C/c1c[nH]c2ccccc12)c1cc(Br)ccc1O	20	-2	22	77*	14	0
CCn1c(-c2ccccn2)nc2cc(S(=O)(=O)N(C)C)ccc21	23	-1	99*	5	13	0
COC(=O)c1ccccc1N=Nc1c(N)n[nH]c1N	4	1	91*	14	1	0
CC(C(=O)O)N(C(=O)c1ccccc1)c1ccc(F)cc1 (stereo not given)	-5	-1	-8	-1	-1	0
Cc1ccc(C#CC(C)(O)C(C)(C)C)cn1 (stereo not given)	-1	0	-28	1	-3	0
CCS(=O)(=O)N1CCC(NC(=O)C(Cc2ccc(OC)c(OC)c2)NC(C)=O)CC1 (stereo not given)	2	0	-13	2	13	0
Cc1oc(-c2ccccc2F)nc1CS(=O)CC(=O)NC1CCCCC1 (stereo not given)	3	0	98*	-3	-3	0
COc1ccc(Cl)cc1NC(=O)CN(C)C(=O)c1cc2c(s1)CCC(C)C2 (stereo not given)	12	0	-1	2	259	0
CCn1c(=O)c(C(=O)Nc2ccsc2C(=O)OC)c(O)c2ccccc21	1	0	-3	27	783*	2
O=C1CN(C(=O)COC(=O)c2c(F)cccc2Cl)c2ccccc2N1	-8	0	·	10	1	0
Nc1c(Cl)cc(C2=NCCn3c2c2ccc([N+](=O)[O-])cc2[n+]3[O-])cc1Cl	-25	0	-30	73*	73	0
CC(C)CNC(=O)C(=O)NNC(=O)c1ccco1	5	2	-2	-1	9	0
Cc1ncc(CO)c(/C=N/Nc2cccc(Cl)n2)c1O	2	0	86*	18	10	0
COc1cc(Br)cc(C=Nc2cccc(C(F)(F)F)c2)c1O	8	0	·	1	326*	0
CCN(CCCNC(=O)CN(C)S(=O)(=O)c1cccc2nsnc12)c1cccc(C)c1	31	0	99*	4	-9	0
O=C(c1cc(-c2ccc(O)cc2)on1)N1CCCCCC1	6	1	99*	1	3	0
CCN(CCNC(=O)CC1Oc2ccccc2NC1=O)c1ccccc1 (stereo not given)	43	0	97*	7	-15	0
Cc1cccc(N2CCN(C(=O)c3ccc4nc(N5CCCCC5)sc4c3)CC2)c1C	2	0	·	1	10	0
CCCCC(NC(=O)Cc1c(C)c2cc3c(C)c(C)oc3c(C)c2oc1=O)C(=O)O (stereo not given)	7	0	97*	1	-11	0
COC(=O)c1ccc(N2CCN(CC(=O)c3ccc(-c4ccccc4)cc3)CC2)c([N+](=O)[O-])c1	11	0	4	32	8	0
CC(=O)NCc1ccc(S(=O)(=O)N/N=C/c2ccc(N(C)C)cc2)cc1	9	0	98*	2	-12	0
NC(=S)N/N=C/c1coc2ccc(Cl)cc2c1=O	3	0	4	5	324*	0
N#CC(C#N)=C(N)/C(C#N)=C/c1cc(O)c(O)c(O)c1	11	-1	96*	0	-5	0
CCOC(=O)c1c(N)sc2c1C1CCN2CC1	-2	0	98*	2	1	0
Cc1noc(C)c1COC(=O)CCOc1ccccc1	1	0	3	1	16	0
SMILES	VLA-4 inh	A1 inh	ALR inh	AHR act	SUMO Mot1 rescue	Efflux pump mplx
C/C(=N\Nc1nc(C)cc(-c2ccccc2)n1)c1cccc(N)c1	20	-6	99*	49*	8	0
S=c1[nH]nc(-c2ccc(Cl)cc2)n1/N=C/c1cccs1	-10	0	6	75*	-4	0
COc1ccc(CNC(=O)CC2(CC(=O)O)CCCCC2)cc1	-10	-1	·	1	6	0
COc1ccc(/C=C/c2nc3ccccc3n2Cc2ccc(OC)c(OC)c2)cc1	5	-4	-14	24	353*	0
C=Cc1ccc(Cn2c(=O)n(C)c(=O)c3sccc32)cc1	6	0	-9	9	-27	0
CN(C)CCN(Cc1ccccc1)S(=O)(=O)c1ccc(-c2ccc(=O)[nH]n2)s1	19	-2	-4	-1	31	0
CC1CCCN(S(=O)(=O)c2ccc(NC(=O)C3CC(=O)N(C(C)(C)C)C3)cc2)C1 (stereo not given)	0	0	-3	0	-7	0
O=C(COC(=O)Cc1cccc(C(F)(F)F)c1)NC(=O)NC1CCCC1	31	1	-2	1	11	0
COc1ccc(-c2nc3cnccn3c2Nc2ccc(C)cc2)cc1	2	-2	86*	65*	-27	0
Cc1csc(SCC(=O)Nc2ccccc2)n1	4	-2	25	2	130	0
COc1c(F)c(F)c(C(=O)Nc2ccccc2N2CCN(C(=O)C(C)C)CC2)c(F)c1F	11	0	-1	45	20	0
Cc1cc(C)n(CCC(=O)N/N=C/c2c(O)ccc3ccccc23)n1	11	0	·	62*	151	0
Cc1ccc(CNC(=O)CSc2ncc(C(=O)Nc3ccccc3)c(=O)n2C)cc1	2	-6	1	10	0	0
Cc1ccc(C(=O)Cn2c(C(=O)OCCO)cc3ccccc32)cc1	15	?	-18	·	-1	0
Cc1cccc(-c2nc(Nc3ccc(N4CCOCC4)cc3)c3ccccc3n2)c1	15	0	·	56*	37	0
COc1ccccc1CNC(=O)COC(=O)Cc1ccc(F)cc1	-4	1	1	-1	-5	0
COc1ccccc1NC(=O)Cn1cnc2c(nnn2-c2ccc(C)cc2)c1=O	23	0	-5	0	-5	0
CC(=O)Nc1ccc(S(=O)(=O)NCCC(=O)NCC2COc3ccccc3O2)cc1 (stereo not given)	-3	0	4	1	12	0
Cc1cc(C(=O)Nc2sc3c(c2C#N)CCC3)no1	3	-3	14	19	15	0
CCOc1ccc(Br)cc1CN(CC)CC	-5	0	0	-2	9	0
CCC(=O)N1CCN=C1SCc1cccc(C(F)(F)F)c1	0	0	99*	0	-10	0
CCn1nnc(-c2ccccc2NC(=O)c2cc(OC)c(OC)c(OC)c2)n1	0	0	-16	-3	-22	0
